# Activity calls are given as the source filed them. How the source made its calls: active means hit-call score of the fitted dose curve at least 0.9, where 1 is the maximum; inactive means score below 0.9.
# Read-out: matrix metalloproteinase-10 (MMP10), MMP10 (gene 4319)
# Assay: LTEA_HepaRG_MMP10: Life Technologies and Expression Analysis (LTEA) Assay for matrix metalloproteinase-10 (MMP10) using HepaRG (AID 2283517)
# Conditions: mRNA level, 48 h; actives raise or lower the signal
# Method: LTEA_HepaRG is a cell based, multiplexed-readout assay that uses HepaRG, a human liver cell line, with measurements taken at 48 hours after chemical dosing on a 96-well plate.LTEA_HepaRG_MMP10 is one of 102 assay component(s) measured in the LTEA HepaRG cell culture assay. It is a marker of Fibrosis.Data from the assay component LTEA_HepaRG_MMP10 was analyzed into 1 endpoint. This assay endpoint, LTEA_HepaRG_MMP10, was analyzed with bidirectional fitting relative to DMSO as the negative control and baseline of activity. Using a type of inducible reporter, measures of mRNA induction for gain or loss-of-signal activity can be used to understand regulation of transcription factor activity. To generalize the intended target to other relatable targets, this assay endpoint is annotated to the protease intended target family, where the subfamily is matrix metalloproteinase.
# A total of 1060 chemcials from the ToxCast library were tested in eight-point concentration-response experiments. Cell culture and cytotoxicity assays were conducted at Thermo Fisher Scientific's Custom Services facility (Madison, WI). A single lot of human HepaRG cells (Thermo Fisher Scientific, Frederick, MD) was used for the cell culture experiments. 96-well format collagen type I coated plates of human HepaRG cells were prepared using established methods. Briefly, cryopreserved HepaRG cells were thawed, plated at a density of approximately 100,000 cells/well in HepaRG Thaw, Plate, and General Purpose media (HPRG770, Thermo Fisher Scientific), and incubated for 48 hours. 0.5% DMSO was selected as vehicle control to balance the requisite need of DMSO in HepaRG cultures to maintain differentiation (for example, baseline metabolism, proportions of hepatocytes vs. cholangiocytes), while enabling further hepatic receptor pathway activation (for example, PXR and CAR) in response to chemical exposure. 48 hours after plating, the culture medium was replaced with HepaRG Serum-Free Incudtion Media. Cells were exposed to each test chemical in duplicate and maintained in CO2 incubators for another 48 hours. Chemical plates were thawed to room temperature and 200x concentrations of treatment groups were prepared. 8-point conentration-reponse curves were made with the highest exposure at 100 uM, followed by half-log dilutions, all in 0.5% DMSO. Each test plate contained variouse controls, induction positive controls (1mM phenobarbital), cytotoxicity positive controls ([…] aflatoxin B1), vehicle controls (0.5% DMSO), and total lysis controls (0.5% DMSO). Cell morphology images were taken using an Essen IncuCyte FLR automated microscope, with six 96-well plates imaged in about 24 minutes. Images were captured and exported and JPEG files. Spent culture media was transfered to black-well plates for the LDH assay, and remaining media was sorted at -80 C for later use. Cells were treated with RLT buffer and frozen until shipped for gene expression analysis. Total RNA was isolated from the cell suspension in 75 uL of Buffer RLT (Qiagen, Germantown, MD 20874) by Quintiles/Expression Analysis (Durham, NC) using a custom isolation procedure. Total RNA from each plate well was transferred to a preamplification plate. Fluidigm's 96.96 Dynamic ArrayTM (Fluidigm, Amsterdam, the Netherlands) technology was used for gene expression analyses by quantitative reverse transcription polymerase chain reaction (qRT-PCR, performed by Quintiles/Expression Analysis, Durham, NC)89. Standard TaqManTM Assays (Applied Biosystems/ThermoFisher Scientific, Foster City, CA) were used to assess the expression of 93 genes selected based on their selectivity and sensitivity to important hepatic receptors known to be modulated by environmental chemicals; importance in human hepatocyte functionality; and hepatotoxicity. […]
SMILES,outcome,AC50
CC=Cc1ccc(O)c(OC)c1,inactive,
CCCc1cc(=O)[nH]c(=S)[nH]1,inactive,
O=c1[nH]cc(F)c(=O)[nH]1,inactive,
CNCc1cc(F)ccc1Oc1ccc(Cl)c(Cl)c1,,91.2 µM (active)
c1cc(-c2ccncc2)ccn1,inactive,
COc1cc(S(=O)(=O)O)c(C)cc1N=Nc1c(O)ccc2cc(S(=O)(=O)O)ccc12,inactive,
CCc1c(C(=O)NN2CCCCC2)nn(-c2ccc(Cl)cc2Cl)c1-c1ccc(Br)cc1,,33.2 µM (active)
CC1=C(/C=C/C(C)=C/C=C/C(C)=C/CO)C(C)(C)CCC1,inactive,
C=CCOC(=O)c1ccccc1C(=O)OCC=C,inactive,
NC(=O)Cn1c(=O)cc(CCN2CCN(c3nccc4sccc34)CC2)c2ccc(F)cc21,inactive,
COCCOC[C@H](CC1(C(=O)NC2CCC(C(=O)O)CC2)CCCC1)C(=O)Oc1ccc2c(c1)CCC2 (stereo not given in full),inactive,
CCCCOC(=O)CCCCCCCCC(=O)OCCCC,inactive,
COc1cc(C=O)ccc1O,inactive,
O=[N+]([O-])C(CO)(CO)CO,inactive,
Cc1nc(-c2ccc3c(c2)CCN(CCC2CCC(NC(=O)/C=C/c4ccc(F)cc4)CC2)CC3)no1 (stereo not given),inactive,
CC1(C)CC(N=C=O)CC(C)(CN=C=O)C1 (stereo not given),inactive,
Nc1ccc2c(c1)C(=O)c1ccccc1C2=O,inactive,
CNC(=O)[C@H]1O[C@@H](n2cnc3c(NCc4cc(Cl)ccc4OCc4cc(C)no4)ncnc32)[C@H](O)[C@@H]1N,inactive,
COc1ccc(S(=O)(=O)N2C(=O)[C@@](c3ccccc3OC)(N3C[C@H](O)C[C@H]3C(=O)N(C)C)c3cc(Cl)ccc32)c(OC)c1,,50 µM (active)
Clc1cc(Cl)c(Cl)cc1Cl,inactive,

SMILES,outcome,AC50
Cc1cccc(Nc2cc(Cl)nc(SCC(=O)O)n2)c1C,inactive,
CCCCCCCCCCCCCCCCCC(=O)O,inactive,
Cc1ccc(C)c(O)c1C,inactive,
Cc1ccc2ncccc2c1,inactive,
CN[C@H]1CC[C@@H](c2ccc(Cl)c(Cl)c2)c2ccc(S(N)(=O)=O)cc21,,66.4 µM (active)
Nc1ccc(S(=O)(=O)c2ccc(N)cc2)cc1,inactive,
Oc1ccc2ccccc2c1N=Nc1ccccc1,inactive,
COc1ccc(C)cc1N,inactive,
NS(=O)(=O)c1cc2c(cc1Cl)NCNS2(=O)=O,inactive,
NCC1(Cc2noc(=O)[nH]2)CCCCC1,inactive,
COc1ccc2c(c1)c(CC(=O)O)c(C)n2C(=O)c1ccc(Cl)cc1,inactive,
CN1CCCC1=O,inactive,
CCCCCCC(=O)OCC,inactive,
CCOC(=O)CCC(=O)OCC,inactive,
NCCO,inactive,
CCCCCCCC=O,inactive,
CCCCCCOCCO,inactive,
C[C@]12C=CC(=O)C=C1CC[C@@H]1[C@@H]2C(=O)C[C@@]2(C)[C@H]1CC[C@]2(O)C(=O)CO,inactive,
CCCCCCCCCCC,inactive,
Cc1nc(C)nc(N2C[C@@H](C)N(c3ccnc([C@@H](C)O)n3)[C@@H](C)C2)n1,inactive,

# Reference: PubChem BioAssay (EPA / NIEHS)
